Results on 26 compounds are retold here after PubChem BioAssay AID2685 (National Center for Advancing Translational Sciences (NCATS), 2010).

The campaign covered roughly 320,000 compounds. About 2,100 (0.66%) were called active. Roughly 53% stayed inconclusive and do not appear here. Calls come from the whole dose curve; as a rule, active = well fitted inhibition curve with a large enough effect in the signal ratio, with a control signal flat (not every such curve was filed as active); inconclusive = small, poorly fitted or top-dose-only effect, or effect the other way, or a change in a side signal; inactive = flat fitted curve, though single readings scatter; the % refers to the signal ratio. Many of the other results were omitted from the sample, so actives are more common in it than they were.
Potency is the fitted concentration of half-maximal effect.

This test can be described thus: qHTS Assay for Lipid Storage Modulators in Drosophila S3 Cells.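 For cell number change: cells counted by Cell Tracker Red CMTPX staining in the red channel.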 For lipid storage change, negative = inhibition: % is set by controls: 0 for no effect and ±100 for the full control effect. The conditions noted are these: BODIPY lipid droplet fluorescence, 18-24 h, cells fed with added oleic acid; cell number change: measured here: cell count max response; series mostly up to 46.1 µM. In outline:
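Laser-scanning cytometry quantifies lipid droplet accumulation (500–530 nm total intensity; droplet/cell object ratio) in oleic acid-fed (400 uM added) Drosophila S3 cells treated with a concentration series. 20 uM Triacsin C defined 100% inhibition.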
For `CC(=O)Cn1c(C(F)(F)F)nc2ccccc21`, the Potency result was “inactive” and the cell number change amounted to -7.24%.

For the compound `COc1ccc(NC(=O)CCn2c(=O)c3cccn3c3ccccc32)cc1`, the Potency entry was “inactive” and the cell number change was -20.6%.

Turning to `Nc1[nH]ncc1C(=O)Nc1cccc(C(F)(F)F)c1`, the Potency result is “inactive” and the cell number change was -8.81%.

`Cc1ccc(C2C(C#N)=C(N)N(c3ncn[nH]3)C3=C2C(=O)CC(C)(C)C3)cc1` (centres undefined): the Potency entry was “inactive”.

In the case of `COc1ccccc1CNC(=O)COC(=O)c1cc(C)oc1C`, the Potency entry was “inactive” and the cell number change is 0.0455%.

Consider `CNC(=O)/C(C#N)=C/c1c(F)cccc1Cl`, for which the Potency is 10.3 µM (active) and the cell number change is -9.91%.

With `Cc1ccc(S(=O)(=O)N2CCN(CC(=O)Nc3ccccc3C(=O)NC3CC3)CC2)cc1`, the Potency entry is “inactive” and the cell number change was -13.8%.

For the compound `C=C(C)CSc1nnc([C@@H]2CCCN2)o1`, the Potency result is “inactive” and the cell number change was 9.92%.

Take `CC(C)c1nnc(NC(=O)COc2ccccc2[N+](=O)[O-])s1`: the Potency entry is “inactive” and the cell number change was 0.142%.

Take `O=C(Nc1nc(SCc2ccc(F)cc2)ns1)c1ccco1`: the Potency result is “inactive” and the cell number change came to -12.1%.

For `NC(=O)c1cc(-c2csc(-c3cccnc3)n2)ccc1O`, the Potency was 25.9 µM (active) and the cell number change is 5%.

As for `CC(C)(C)c1ccc(Cn2nnc3c(=O)[nH]c(C4CCN(C(=O)c5ccco5)CC4)nc32)cc1`, the Potency is 20.6 µM (active) and the cell number change is -8.06%.

As to `O=C(NC(Cc1ccccc1)C(=O)O)/C(=C\c1ccc(Cl)cc1)NC(=O)c1ccco1` (centres undefined), the Potency was 0.0411 µM (active).

On to `OCCN(Cc1ccccc1)Cc1cccc(F)c1`, for which the Potency result is “inactive” and the cell number change is -7.51%.

With `O=C(NCCN1C(=O)S/C(=C\c2cccc(Cl)c2Cl)C1=O)C1=COCCO1`, the Potency was 11.6 µM (active) and the cell number change came out at -26.2%.

For the compound `Cc1ccc(-c2nc(NC(=O)c3nn(C)cc3[N+](=O)[O-])sc2C)cc1`, the Potency result was “inactive” and the cell number change is 27.2%.

Regarding `Cc1nc(SCC(=O)c2ccc(Cl)cc2)c([N+](=O)[O-])[nH]1`, the Potency entry was “inactive” and the cell number change is -28.5%.

Consider `Cc1ccc(NC(=O)c2cc(=O)[nH]c3ccc(S(=O)(=O)N4CCOCC4)cc23)nc1`, for which the cell number change is -6.73% and the lipid storage change, negative = inhibition was 11.8% [at 0.0737 µM] (inactive).

For `CCOC(=O)C1=C(C)NC2=C(C(=O)CCC2)C1c1cccs1` (centres undefined), the Potency entry was “inactive” and the cell number change came out at 25.2%.

As for `Cc1c(C(=O)NCCCN2CCCC2=O)oc2ccc(S(=O)(=O)N3CCOCC3)cc12`, the Potency result was “inactive” and the cell number change turned out to be -0.135%.

On to `CCCNc1ncnc2nc[nH]c12`, for which the Potency result is “inactive” and the cell number change came out at 19.1%.

Regarding `Cc1ccc(C(=O)Nc2nc(-c3ccccn3)cs2)s1`, the Potency is 2.06 µM (active) and the cell number change was -8.64%.

On to `CCOc1ccc(CNc2ccc(N3CCCC3)cc2)cc1`, for which the Potency entry was “inactive”.

`COc1ccc(C)cc1NC(=O)CSc1nc2scc(C)c2c(=O)[nH]1`: the Potency result is “inactive” and the cell number change was 10.8%.

Consider `CC(=O)NCC1CCCN(C(=O)c2oc3c(F)cccc3c2C)C1` (centres undefined), for which the Potency entry is “inactive” and the cell number change is -13.1%.

As to `COc1cc([N+](=O)[O-])ccc1N1C(=O)C2C3C=CC(C4CC34)C2C1=O` (centres undefined), the Potency entry was “inactive” and the cell number change amounted to -23.6%.
